# Data from PubChem BioAssay AID1236 (Emory University Molecular Libraries Screening Center, 2008).
# Among all 220,000 compounds or so, about 800 (0.36%) were called active. Only a selection was taken, and actives are over-represented in it overall. Unmarked numbers belong to inactive results.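 How the source made its calls: active means inhibition above about 50% (limit read from the data); inactive means the rest.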
# Tested on: calpain II (m-calpain), Sus scrofa
# Assay: inhibitors of pig calpain II, primary screen, biochemical, fluorogenic peptide substrate, 1536-well (AID 1236)
# Conditions: purified calpain II, 30 min, at 16 µM, hits give high values
row,Compound,inhibition
1,Cc1nc2ccccc2c(C)c1C(=O)c1ccc(F)cc1,-9.43%
2,CC(C)CNC(=S)NC(=O)c1ccc(Cl)cc1,11.4%
3,O=C1OC(OC(=O)c2ccccc2Br)C(N2CCOCC2)=C1Cl (centres undefined),-3.83%
4,COC(=O)Cn1c(O)c(N=NC(=O)OC)c2ccccc21,-10.4%
5,CC(C)Oc1ccc(CCc2n[nH]c(=S)n2Cc2ccccc2)cc1,53.5% (active)
6,CC(=NCc1ccco1)c1c(C(F)(F)F)[nH]n(-c2nc3ccccc3s2)c1=O,-91.3%
7,Cc1ccc2nc(-c3ccccc3)cc(C(=O)O)c2c1,-19.3%
8,COc1ccc(Cl)cc1NC(=O)CN(C)Cc1ccc(OC)c(OC)c1,30.5%
9,O=C(Cn1nnc(-c2ccccc2)n1)NCc1ccccc1,8.33%
10,O=C(Nc1cccnc1)c1cc2cc(Br)ccc2oc1=O,52.9% (active)
11,CC(C)Oc1ccc(Cc2n[nH]c(=S)n2Cc2ccccc2)cc1Cl,15.2%
12,CCN(CC(=O)NCCc1ccccc1)S(=O)(=O)c1ccccc1,13.4%
13,O=C(Nc1ccc2c(c1)CCC2)c1cccc(S(=O)(=O)N2CCN(c3ccc(F)cc3)CC2)c1,-32.9%
14,COc1ccc(-c2cc(C3CCN(c4ncccc4[N+](=O)[O-])CC3)[nH]n2)cc1,10.5%
15,CCn1c(/C=C/Nc2ccccc2)[n+](CC)c2ccc(C(=O)OCC(F)(F)F)cc21,52% (active)
16,c1ccc(-c2cc(N3CCCCC3)c3ccccc3n2)cc1,50.5% (active)
17,CCc1ccc(Oc2nc([N+](=O)[O-])nn2C)cc1,-6.47%
18,Cc1cc(C(=O)CCl)c(C)n1CC1COc2ccccc2O1 (centres undefined),-16.6%
19,COc1cc(C(=O)NCc2ccc(-n3cccc3)cc2)cc(OC)c1OC,8.77%
20,CN(C(=O)CCn1c(=S)oc2ccccc21)C1CCCCC1,6.83%
21,CCc1ccc(OCC(=O)OCC(=O)c2c(N)n(C)c(=O)n(C)c2=O)cc1,4.26%
22,COc1ccc(OCC(=O)NNC(=O)c2ccc(-c3ccccc3)cc2)cc1,-4.48%
23,FC(F)(F)c1nnc2ccc(N3CCN(c4ccccc4)CC3)nn12,8.02%
24,C/C(=N\NC(=O)CNc1cccc2ccccc12)c1ccc(Br)s1,17.6%
25,O=C1CCN(C(=O)Nc2ccccc2)N1,9.94%

row,Compound,inhibition
1,O=C(Nc1ccccc1Cl)O/N=C(/c1ccccc1)c1ccccn1,-15.9%
2,O=C(c1cccc(F)c1)N1CCN(c2ccc([N+](=O)[O-])c(N3CCCCC3)c2)CC1,5.06%
3,COc1ccc(S(=O)(=O)N(CC(=O)N/N=C/c2ccccc2C(=O)O)c2ccccc2OC)cc1,-1.16%
4,COc1ccc(/C=N/NC(=O)c2ccc(Cl)cc2)cc1COC(C)=O,38.9%
5,Cn1c(=O)cc(OCC(=O)N2CCN(c3ccccc3F)CC2)c2ccccc21,-13.2%
6,CC1CN/C(=C\C(=O)c2ccc(Br)cc2)C(=O)N1 (centres undefined),14.4%
7,Nc1nc(-c2sc3nc4c(cc3c2N)CCCC4)nc(N2CCOCC2)n1,-253%
8,CCCOc1ccc(NC(=O)C2OC3OC(C)(C)OC3C3OC(C)(C)OC23)cc1 (centres undefined),-15.2%
9,CC(C)NC(=S)NN=C1CCCCCCCCCCC1,54.9% (active)
10,O=C1C=CC(=O)N1c1ccc(N2CCCCC2)cc1,2.8%
11,NC(N)=N/N=C/c1ccc(Cl)c([N+](=O)[O-])c1,-20%
12,Cc1cccc(NC(=S)N(CCN(C)C)C(C)c2ccco2)c1 (centres undefined),-1.81%
13,CCOC(=O)c1ccc2c(c1)nc(C)n2CC,14.2%
14,CC(C)CNC(=O)CC(c1ccccc1)c1c(O)ccc2ccccc12 (centres undefined),-74.9%
15,O=C(Nc1ccc2c(c1)CCC2)c1cccc(S(=O)(=O)Nc2ccccc2Cl)c1,55.1% (active)
16,O=C(O)CCn1cc(/C=C/C(=O)c2ccc(Cl)cc2)c(-c2cccc(Br)c2)n1,31.9%
17,O=C(COC(=O)c1cnccn1)Nc1cccc2ccccc12,-43.3%
18,COC(=O)Cc1c(O)ccn(Cc2cccc(C(F)(F)F)c2)c1=O,-20.3%
19,CCOc1cc(/C=N/O)cc(Br)c1OC,2.94%
20,COc1ccc(OC(C)C(=O)Nc2cccnc2)cc1 (centres undefined),-45%
21,CCC(C(=O)OCC(=O)Nc1c(Cl)cc(Cl)cc1Cl)c1ccccc1 (centres undefined),11.9%
22,Cc1ccc(SCC(=O)c2sc(-c3ccccc3)nc2C)cc1,66.3% (active)
23,Cc1ccc(NN=C2C(=O)OC(C)(C)OC2=O)c(C)c1,6.22%
24,CCOc1cc(/C=N/NC(=O)OC)ccc1OCCSc1ccc(Cl)cc1,-7.99%
